Eya2 inh – inhibitors of human Eya2 phosphatase activity; O00167; recombinant Eya2, OMFP fluorescence dephosphorylation (OMFP is methylfluorescein phosphate); Potency, µM (doses to about 76.9 µM), hits mostly inhibitors; 0.006% of 330,000 active; AID 488837
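Eya2 protein (added as 0.2 uM solution) was preincubated with compound for 10 min at ambient temperature in 50 mM HEPES pH 7.5, 50 mM NaCl, 5 uM MgCl2, 0.05% BSA, 1 mM DTT. OMFP (added at 50 uM) then reacted 10 min; fluorescence read at 485/525 nm.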
D1 agonist – activates the human D1 dopamine receptor. HEK293 T-REx D1 cells, calcium flux, agonist mode. activation, % at 2 µM. 1% of 360,000 active. AID 504660; in the data active = activation above about 30%
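Tetracycline-induced HEK293 TREx D1 cells, force-coupled to calcium signalling, were dye-loaded with a no-wash calcium kit. Compound was pin-added after a 10 s baseline. Fluorescence was read kinetically at 1 cycle/s for 180 s, with calcium rises flagged as agonism.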
GALK inh – galactokinase (human) inhibition. P51570. Purified GALK, Kinase-Glo residual ATP luminescence. Potency, µM (highest dose often 57.5 µM), most hits filed as inhibitors. 0.007% of 270,000 active
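Human GALK (5 nM) with 35 uM ATP and 100 uM galactose in 20 mM HEPES pH 8.0, 5 mM MgCl2, 60 mM NaCl, 1 mM DTT, 0.01% BSA. After 1 h at room temperature, leftover ATP was read by Kinase-Glo Plus luminescence.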
D1 antagonist – antagonists of human D1 dopamine receptor. AID 504652. P21728. 3.2% of 360,000 active. activity change, negative = inhibition, % at 10 µM. HEK293 TREx D1 cells, calcium flux, dopamine EC80; stronger effect = lower value; in the data active = activity change below about -30%
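Antagonism measured as reduced calcium response to an EC80 dopamine addition following 180 s compound pre-read; cells were inducible HEK293 Trex D1 plated overnight at 30 C, read kinetically at 1 cycle/sec.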
USP2a inh – inhibitors of human ubiquitin-specific protease USP2a; 0.01% of 330,000 active; USP2 core, Ub-CHOP2 coupled fluorogenic reporter, 485/531; Potency, µM (series often up to 38.3 µM), most hits filed as inhibitors
Target sequence (O75604 whole entry, looked up): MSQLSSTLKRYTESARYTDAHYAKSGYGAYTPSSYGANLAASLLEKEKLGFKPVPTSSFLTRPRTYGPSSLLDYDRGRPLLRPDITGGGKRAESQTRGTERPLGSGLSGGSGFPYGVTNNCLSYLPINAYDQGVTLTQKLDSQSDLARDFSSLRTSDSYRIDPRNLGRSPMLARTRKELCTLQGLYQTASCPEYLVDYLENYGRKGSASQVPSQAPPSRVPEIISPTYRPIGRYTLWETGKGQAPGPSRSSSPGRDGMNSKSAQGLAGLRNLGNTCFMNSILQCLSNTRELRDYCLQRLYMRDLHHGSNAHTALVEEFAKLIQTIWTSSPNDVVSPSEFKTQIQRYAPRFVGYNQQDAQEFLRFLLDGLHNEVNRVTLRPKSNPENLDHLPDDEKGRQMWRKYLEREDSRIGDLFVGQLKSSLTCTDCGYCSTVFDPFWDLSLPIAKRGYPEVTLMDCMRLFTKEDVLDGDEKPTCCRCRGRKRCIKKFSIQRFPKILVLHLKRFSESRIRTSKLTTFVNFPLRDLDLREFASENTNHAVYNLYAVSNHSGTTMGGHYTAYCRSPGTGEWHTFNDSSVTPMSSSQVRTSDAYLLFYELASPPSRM
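Cell-free coupled assay: 10nM USP2 core preincubated 30min RT with compound in Tris-HCl pH 8.0/CaCl2/CHAPS buffer, then 25nM Ub-CHOP2 and 25nM reporter substrate; fluorescence (Ex 485/Em 531) read after 60min RT, normalized to NEM inhibition, concentration-response curves fitted.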
D1 potentiator – potentiators of human D1 dopamine receptor; AID 504651; HEK293 TREx D1 cells, calcium flux, dopamine EC20 potentiation; P21728; 0.036% of 360,000 active; potentiation, % at 10 µM; in the data active = potentiation above about 30%
A number is an active result; n = inactive; u = inconclusive; x = no result shown. Shown are actives, neighbours in structure and some others; about 3.9% of the full set was active somewhere. Unless noted, calls come from the whole dose curve; as a rule, active = well fitted inhibition curve with a large enough effect; inconclusive = small, poorly fitted or top-dose-only effect, or effect the other way; inactive = flat fitted curve, though single readings scatter.

SMILES | Eya2 inh | D1 agonist | GALK inh | D1 antagonist | USP2a inh | D1 potentiator
O=C(NCc1cccs1)c1ccc(CSc2nc3ccncc3n2Cc2ccccc2)cc1 | x | n | x | n | x | n
O=C(CN1C2=NCCCN2c2ccccc21)c1cccc(Br)c1 | n | 38 | n | n | n | n
Cc1cc(C(=O)COC(=O)c2ccc[nH]c2=O)c(C)n1-c1ccccc1F | n | n | n | n | n | n
COc1ccc(C(=O)COC(=O)c2cccc(NC(=O)c3ccc(OC)c(OC)c3)c2)cc1 | x | n | x | n | x | n
CCOC(=O)C(C(=O)N(C)C)c1ncc(C(F)(F)F)cc1Cl (stereo not drawn) | n | n | n | -46 | n | n
Oc1ccc(Nc2nc(-c3ccc(Cl)cc3)nc3ccccc23)cc1 | x | n | x | -33.5 | x | n
O=C(CSCc1ccccc1F)NCc1ccc(F)cc1 | n | n | n | -34.8 | n | n
O=Cc1c(NCc2ccc(Cl)cc2)c2ccccc2[nH]c1=O | n | n | n | -37 | n | n
CCc1ccccc1Nc1nn2c(=O)c3ccc(C(=O)NCCC4=CCCCC4)cc3nc2s1 | x | n | x | n | x | n
CCCN1Cc2cccc(C(=O)Nc3cc(Cl)ccc3C)c2C1=O | x | n | x | n | x | n
O=C(NCc1ccccc1)c1c(Cl)nc(Cl)c(Cl)c1Cl | n | n | n | -42 | n | n
CCn1c(=O)cc(SCC(=O)NCCN2CCN(Cc3ccccc3)CC2)c2ccccc21 | n | n | n | -33 | n | n
O=C(C1=NN(c2ccccc2)C2C(=O)N(c3ccc(Cl)cc3)C(=O)C12)c1ccccc1 (stereo not drawn) | n | 192 | n | n | n | n
CCN1CCOC(=O)C1CC(=O)Nc1cccc(OC)c1 (stereo not drawn) | x | n | x | n | x | n
COc1cc(/C=N/NS(=O)(=O)c2ccc(C)cc2)ccc1OCc1cccc(C(=O)O)c1 | n | n | n | n | n | n
O=S(=O)(c1ccc2c(c1)OCCO2)N1CCN(S(=O)(=O)c2ccccc2F)CC1 | x | n | x | n | x | n
N=c1ccn2c(n1)OC1C(O)[C@@H](CO)O[C@H]12 (stereo partly drawn) | x | n | x | n | x | n
CC(C)Cc1nc(C(N)=O)c2[nH]c(=O)n(-c3ccc(F)cc3)c2n1 | n | n | n | n | n | n
CNC(=O)COc1ccc(NC(=O)CCn2nc(-c3ccc(C)cc3)c3ccccc3c2=O)cc1 | x | n | x | n | x | n
CC1CCC(Nc2nc3c(-c4cccc(C(F)(F)F)c4)nnn3c3ccccc23)CC1 (stereo not drawn) | x | n | x | n | x | n
Cc1ccccc1-c1ncnn1-c1sc2c(c1C#N)CCCCC2 | x | n | x | n | x | n
N#Cc1ccc(-c2csc(NC(=O)C3CC3)n2)cc1 | n | n | n | n | n | n
CN1CCN(CCCNC(=O)c2ccc(/C=C3\Oc4ccccc4N(Cc4ccccc4F)C3=O)cc2)CC1 | n | 103 | n | -47 | n | n
CC(=O)c1ccc(N2CCN(S(=O)(=O)c3ccc(-c4cc(C(F)(F)F)on4)s3)CC2)cc1 | x | n | x | -31 | x | n
CC(CNC(=O)c1nnc(Cc2ccc(F)cc2)o1)c1ccccc1 (stereo not drawn) | x | n | x | n | x | n
SMILES | Eya2 inh | D1 agonist | GALK inh | D1 antagonist | USP2a inh | D1 potentiator
CN(C)CCCNC(=S)NCC(c1ccc(Cl)cc1Cl)c1c[nH]c2ccccc12 (stereo not drawn) | n | 60.8 | n | -40.0 | n | n
C=CCOC(=O)C1=C[C@H](c2coc3ccccc3c2=O)C[C@H](OCc2ccc(CO)cc2)O1 | n | n | n | n | n | n
CN(C1CCCCC1)S(=O)(=O)c1ccc(C(=O)Nc2sc3c(c2C(N)=O)CC(C)(C)NC3(C)C)cc1 | n | n | n | n | n | n
COc1ccc(Br)cc1CN(C)CC(=O)NCc1ccc(F)cc1 | n | n | x | n | n | n
CCOC(=O)c1c(C)n(-c2ccccc2)c2ccc(OC(=O)COc3ccc(Cl)cc3)cc12 | x | n | x | n | x | n
CC(C)N1CCc2c(sc(NC(=O)c3cc(-c4cccs4)nc4ccccc34)c2C(N)=O)C1 | n | 83.4 | x | n | n | n
CN(C)CCCN(C(=O)CCc1ccccc1)c1nc2c(F)cccc2s1 | n | 35 | n | n | n | n
CC(=O)N[C@@H](Cc1ccc(O)cc1)C(=O)N[C@H](C(=O)N[C@@H](C)C(=O)N[C@H](C#N)CC(=O)O)C(C)C | n | n | x | n | n | n
Cc1c(C(=O)O)sc2nc(-c3cccs3)cc(C(F)(F)F)c12 | n | n | n | n | n | n
COc1ccccc1/C=C/c1nc(C#N)c(N2CCN(C)CC2)o1 | x | n | x | n | x | n
COc1cccc(-n2c(SCc3ccc(F)cc3)nc3c([nH]c4ccccc43)c2=O)c1 | x | n | x | n | x | n
O=C(Cc1ccccc1F)Nc1nc(-c2cccs2)cs1 | n | n | n | n | n | n
CN(C)CCNc1ncnc2c1sc1nc(-c3ccccc3)c3c(c12)CCCC3 | n | n | n | -80 | n | n
Cc1c(-c2ccc(O)cc2)nc2nc(-c3ccccc3)c(-c3ccccc3)nn12 | n | 85.6 | n | n | u | n
N#Cc1ccccc1OCC(=O)N1CCN(c2ccccc2F)CC1 | x | n | x | n | x | n
CNC(=O)c1c(NC(=O)c2ccc(S(=O)(=O)N(C)c3ccccc3)cc2)sc2c1CCN(C(C)C)C2 | n | 90.2 | n | n | n | n
COc1cccc2cc(C(=O)NCc3ccccc3)c(=N)oc12 | n | n | n | n | n | n
Cc1cc(NC(=S)N(CCN2CCCCC2)Cc2ccco2)ccc1Cl | n | n | n | -38.2 | n | n
Cc1cccc(Cl)c1NC(=S)NN | n | n | n | -42.1 | n | n
Cc1cc(C(=O)Cn2nnc3ccccc3c2=O)c(C)n1-c1ccccc1F | n | n | n | -53.3 | n | n
CC(CN1CCNCC1)(NS(=O)(=O)c1ccccc1)c1ccccc1 (stereo not drawn) | n | n | n | -35 | n | n
Cc1ccc(C(=O)C2CCN(CC(=O)N3CCN(c4ccc(F)cc4)CC3)CC2)cc1 | n | n | n | -31 | n | n
CC(=O)Nc1ccc(S(=O)(=O)N2CCN(C(=O)Cc3ccccc3)CC2)cc1 | n | n | n | n | n | n
CCn1c(CN2CCC(C)CC2)nc2cc(NC(=O)COc3ccc(Cl)c(C)c3)ccc21 | x | n | x | n | x | n
COc1cccc(CNC(=O)Cn2ncn3nc(-c4cccs4)cc3c2=O)c1 | x | n | x | n | x | n
COc1cc(OC)c(NC(=O)CCCn2nc(C)c3sc4ccccc4c3c2=O)cc1Cl | x | n | x | -70.6 | x | n
O=C(NC1(C(F)(F)F)C(=O)Nc2c1c(=O)[nH]c(=O)n2CCc1ccccc1)c1ccc(Cl)cc1 (stereo not drawn) | x | n | x | n | x | n
